Hits are enriched below; roughly 0.65% of the tested compounds scored in any of these assays.
BJeLR lethal: BJeLR cell viability loss; AID 1554; inhibition, % (concentration not given with the values); 0.17% of 300,000 active; BJeLR (HRASV12) viability, CellTiter-Glo ATP luminescence, 48 h; in the data active means inhibition above about 50%
Sa RN4220 lethal: kills Staphylococcus aureus RN4220; S. aureus RN4220 growth, OD600, 16 h; inhibition, % (test concentration not listed); 0.33% of 330,000 active; in the data active means inhibition above about 85%
ugtP null kill: growth inhibition of S. aureus ugtP deletion strain | S. aureus RN4220 ugtP deletion, OD600 growth, 16 h | growth inhibition, % (test concentration not listed) | AID 1259309 | 0.54% of 330,000 active; in the data active means growth inhibition above about 68%
Numbers stand for hits; 0 = inactive; - = no result given.

SMILES | BJeLR lethal | Sa RN4220 lethal | ugtP null kill
O=C1C(=O)c2cccc3cccc1c23 | 0 | 0 | 0
Cc1cc2c(cc1S(=O)(=O)Nc1ccc(OC(F)(F)F)cc1)OCC(=O)N2 | 0 | 0 | 92
O=C(Nc1cccc(NC(=O)c2cccc(F)c2)n1)c1cccc(F)c1 | 0 | 90.3 | 0
CCn1cc([N+](=O)[O-])c(C(=O)Nc2ccc(Cn3nc(C)cc3C)cc2)n1 | 0 | 0 | 0
O=C(/C=C/c1cc(Br)ccc1O)c1ccco1 | 0 | 90.8 | 92.4
N#Cc1ccc(S(=O)(=O)NCCc2ccncc2)cc1 | - | 0 | 0
Cc1cc(C)nc(NC2=N[C@@H]3CCCC[C@H]3N2C(=O)Nc2cc(Cl)cc(Cl)c2)n1 | - | 0 | 0
O=S(=O)(N=C(Sc1ccc(Cl)cc1)c1ccccc1)c1ccccc1 | - | 0 | 92
CCC(C)OC(=O)C[N+](C)(C)CCOC1CC2CCC1(C)C2(C)C (stereo not given) | 0 | 0 | 0
CCCSc1cc(NCCOC(=O)CCC)c([N+](=O)[O-])c2nonc12 | 0 | 0 | 0
COc1cccc(Nc2nc(-c3ccccc3O)nc3ccccc23)c1 | 0 | 0 | 0
COc1cc(NC(=S)NCCCN2CCOCC2)c(OC)cc1NC(=O)c1ccco1 | 0 | 0 | 0
Nc1ccc(S(=O)(=O)Nc2cnc3ccccc3n2)cc1 | 0 | 0 | 91
CCC(=O)OCCNc1cc(Sc2nc3ccccc3s2)c2nonc2c1[N+](=O)[O-] | 0 | 0 | 0
Cc1cc(C=c2sc3nc4ccccc4n3c2=O)c(C)n1-c1ccc(C(=O)O)cc1 | - | 0 | 100
COc1ccc(-[n+]2c(-c3ccccc3)cc(-c3ccc(C)cc3)cc2-c2ccccc2)cc1 | 71.8 | - | -
COC(=O)c1cc(NC(=O)C2(S(=O)(=O)c3ccc(C)cc3)CC2)cc(C(=O)OC)c1 | 0 | 0 | 0
c1ccc(CSc2ncnc3c2cnn3Cc2ccccc2)cc1 | 0 | 0 | 97
O=c1c2ccccc2sn1-c1ccc(F)cc1 | - | 0 | 0
CCCCOc1ccc(/C=C/C(=O)OCC(=O)NC2CCS(=O)(=O)C2)cc1OCC (stereo not given) | 0 | 0 | 92
CC1(C)[C@H]2CC=C(CN3CCC(N4CCC(C(=O)N5CCCC5)CC4)CC3)[C@@H]1C2 | 0 | 0 | 0
CCOc1ccc2c(c1)C(=O)c1cc(OCC(=O)O)ccc1-2 | 0 | 0 | 0
C[n+]1c(-c2ccccc2)cc(CCCCc2cc(-c3ccccc3)[n+](C)c(-c3ccccc3)c2)cc1-c1ccccc1 | - | 93 | 0
Cc1ccc(Oc2cc([N+](=O)[O-])cc3c2C(=O)Nc2ccccc2O3)cc1 | 0 | 97 | 91
Cn1c(CSc2ncn[nH]2)nc2ccccc21 | 0 | 0 | 0
SMILES | BJeLR lethal | Sa RN4220 lethal | ugtP null kill
COc1cc(/C=C(\C#N)C(=O)NC(C)C)ccc1OCc1ccc(C(=O)O)cc1 | 0 | 0 | 0
COc1ccccc1-c1cc(C(F)(F)F)nc(N2CCCC2)n1 | 0 | 0 | 86
COc1ccc(C2C=C(Nc3ccccc3)C(=O)N2c2ccccc2)cc1OC (stereo not given) | 0 | 0 | 0
COc1ccc(C)cc1NC(=O)c1ccc(S(=O)(=O)N2CCCCC2)cc1 | 0 | 0 | 0
CN(C)/C=C(/C(=O)c1ccc(Cl)cc1)n1cncn1 | 0 | 0 | 0
Oc1nc(Nc2ccccc2)sc1/C=C1\C=Nc2ccccc21 | 0 | 0 | 0
CC(C)[C@H](N)C(=O)NC[C@H]1O[C@@H](n2cnc3c(N)ncnc32)[C@H](O)[C@@H]1O | - | 0 | 0
Cc1ccc2[nH]c3c(=O)n(N)c(=O)[nH]c3c2c1 | 0 | 0 | 0
COc1ccccc1N=Nc1nc(-c2ccccc2)c(-c2ccccc2)[nH]1 | 0 | 0 | 0
O=C1[C@@H]2Cc3c([nH]c4ccccc34)CN2C(=O)CN1CCCO | 0 | 0 | 0
COc1cccc(Nc2nc(-c3ccccc3)nc3ccccc23)c1 | 0 | 0 | 91
CC(C)c1onc(C(=O)N2CCN(C(c3ccccc3)c3ccccc3)CC2)c1[N+](=O)[O-] | 91 | 0 | 0
COc1c(O)cccc1[C@H](O)C1CCN(CCc2ccc(F)cc2)CC1 | 0 | - | -
COc1ccc(C(=O)OCC(=O)NC(=O)NC2CCCC2)c(O)c1 | 0 | 0 | 0
FC(F)Sc1ccc(NC(=S)NC2CCCCC2)cc1 | 0 | 0 | 0
O=C(Nc1nc(-c2ccccc2)cs1)c1ccccc1NS(=O)(=O)c1ccc(F)cc1 | 0 | 93 | 95
C=CCn1cc(C(=O)N2CCN(C)CC2)c(=O)c2cc(S(=O)(=O)N3CCCC3)ccc21 | 0 | 0 | 0
CCn1c(CCC(=O)O)nc2cc(S(=O)(=O)N(C)C)ccc21 | 0 | 0 | 0
CC[C@@]1(O)C(=O)OCc2c1cc1n(c2=O)Cc2cc3c(N)cccc3nc2-1 | 78 | 0 | 0
O=C(NCCNC(=O)c1cnccn1)c1cccc(Cl)c1 | 0 | 0 | 0
O=C(Oc1ccccc1)c1cc2ccccc2o1 | 0 | 0 | 101
CCCCOc1ccc2c(c1)C(=O)c1cc(O)ccc1-2 | 0 | 0 | 92.2
O=S(=O)(/N=C(/c1ccccc1)N1CCCCC1)c1ccccc1 | 0 | - | -
COc1cc(NS(=O)(=O)c2cc3c(cc2C)NC(=O)CO3)cc(OC)c1 | 0 | 0 | 0
Cc1cccc(C(=O)NNC2=C(C(=O)C(F)(F)F)CCC2)c1O | 0 | 98.6 | 98.3
Cc1ccsc1/C=C1\CCc2ccccc2C1=O | 0 | 0 | 0

Screens (PubChem)
